A selection: hits, their analogues and other compounds. The true share with any hit is near 1.3%.
CCHF vOTU inh-1 – blocks the CCHF virus ovarian tumor domain protease | CCHFV vOTU protease, Pep-AMC fluorescence | inhibition, % at 11.5 µM | 370,000 tested, 0.55% active; note: 0% = vehicle wells with enzyme and 100% = no enzyme wells
PrP UTR inh – inhibition of PrP 5' UTR reporter expression | cell-based PrP 5' UTR mRNA reporter, plate reader | 340,000 tested, 0.35% active | AID 488862 | inhibition, % (test concentration not listed); in the data active = inhibition above about 52%; note: 0 = median of the neutral control wells
3CLpro inhibitor – SARS-CoV 3CLpro protease inhibition. recombinant SARS-CoV 3CLpro, quenched FRET peptide cleavage. inhibition, % at 6 µM. 290,000 tested, 0.14% active. AID 1706; in the data active = inhibition above about 12%
PrPC surface inh – cell surface PrPC inhibition, primary TR-FRET screen; TR-FRET read-out; inhibition, % at 13.8 µM; 370,000 tested, 0.43% active; AID 720596; in the data active = inhibition above about 24%; note: 0% = median of the test wells and 100% = reference compound wells
PrP UTR cherry – prion 5' UTR mRNA inhibition, cherry-pick retest | shares compounds with PrP UTR inh | cell-based prion protein 5' UTR reporter, plate reader | inhibition, % at 2.5 µM | 1,100 tested, 48% active | AID 504592; in the data active = inhibition above about 54%
CCHF vOTU inh-2 – confirmation of CCHF virus vOTU protease inhibitors. shares compounds with CCHF vOTU inh-1. Recombinant CCHFV vOTU, Pep-AMC fluorescence. inhibition, % at 11.5 µM. 1,900 tested, 17% active. AID 686976
PrPC TRFRET cf – cell surface PrPC inhibition, TR-FRET confirmation | cell surface PrPC level | shares compounds with PrPC surface inh | 1,500 tested, 65% active | inhibition, % at 13.8 µM | AID 743200; in the data active = inhibition above about 25%
LD9 cytotox – kills or reduces viability of LD9 cells in PrPc counter-screen; AID 743201; LD9 cells cytotoxicity, luminescence viability; shares compounds with PrPC surface inh; inhibition, % at 13.8 µM; 1,500 tested, 29% active; in the data active = inhibition above about 9.5%
Numbers without * were called inactive. Cut-off read from the data, not from the text of the source, unless noted: active = inhibition above about 30%; inactive = the rest.

For COC(=O)[C@]12C[C@H](CC(=O)NCc3cccc(C(F)(F)F)c3)C(=O)N(Cc3ccco3)C1=C[C@H](C(C)(C)C)O[C@@H]2C the results were CCHF vOTU inh-1 32.2*, PrPC surface inh 10.7 and CCHF vOTU inh-2 4.9.
CC1(C)CC=C(NNC(=O)c2cccnc2)C(=O)C1 was read as CCHF vOTU inh-1 5.2, PrP UTR inh -29.8, 3CLpro inhibitor 3.2 and PrPC surface inh -2.9.
`COc1ccc(NC(=O)CSc2nccn2Cc2ccc(F)cc2)c(OC)c1` gave CCHF vOTU inh-1 -1.8, PrP UTR inh -12.0, 3CLpro inhibitor 4.7 and PrPC surface inh 12.5.
For COc1cc(-c2cc(-c3ccccc3)nc(SCC(=O)O)c2C#N)cc(OC)c1OC the results were CCHF vOTU inh-1 12.3, PrP UTR inh -17.0, 3CLpro inhibitor 5.4 and PrPC surface inh 4.0.
Screening NC(=S)c1cn(C2OC(CO)C(O)C2O)c2ncnc(N)c12 (stereo unspecified) returned CCHF vOTU inh-1 -2.0, PrP UTR inh 61.1*, 3CLpro inhibitor 0.3, PrPC surface inh 27.9*, PrP UTR cherry 82.7*, PrPC TRFRET cf 37.0* and LD9 cytotox 36.9*.
Screening COc1ccc([C@@]23Oc4cc(OC)cc(OC)c4[C@]2(O)[C@H](O)[C@H](C(=O)N(C)C)[C@H]3c2ccccc2)cc1 returned CCHF vOTU inh-1 0.7, PrP UTR inh 78.5*, PrPC surface inh 98.0*, PrP UTR cherry 85.2*, PrPC TRFRET cf 98.8* and LD9 cytotox 28.8*.
`Nc1ncnc2c1ccn2[C@@H]1O[C@H](CO)[C@@H](O)[C@H]1O` gave CCHF vOTU inh-1 -2.9, PrP UTR inh 81.4*, PrPC surface inh 76.8*, PrP UTR cherry 87.6*, PrPC TRFRET cf 68.0* and LD9 cytotox 94.0*.
For CCN(CC)c1ccc(C(=C2C=CC(=[N+](CC)CC)C=C2)c2ccccc2)cc1 the results were CCHF vOTU inh-1 12.7, PrP UTR inh 56.0*, PrPC surface inh 84.6*, PrP UTR cherry 87.8*, PrPC TRFRET cf 89.7* and LD9 cytotox 98.8*.
`CC(=O)OC[C@]12CCC(C)=C[C@H]1O[C@@H]1[C@H](O)[C@@H](OC(C)=O)[C@@]2(C)[C@]12CO2` gave CCHF vOTU inh-1 4.0, PrP UTR inh 89.8*, PrPC surface inh 88.2*, PrP UTR cherry 96.5*, PrPC TRFRET cf 99.1* and LD9 cytotox 58.6*.
C(=N\Nc1nc2ccccc2[nH]1)/c1ccc2ncccc2c1 was read as CCHF vOTU inh-1 6.3, PrP UTR inh -17.3, 3CLpro inhibitor -9.5 and PrPC surface inh -20.7.
For COc1ccccc1C(=O)NCCC(=O)N(Cc1ccco1)Cc1cccs1 the results were CCHF vOTU inh-1 -5.4, PrP UTR inh -5.4, 3CLpro inhibitor 3.9 and PrPC surface inh -9.1.
CCOc1ccc2c(c1)C(C)=CC(C)(C)N2C(=O)Nc1ccccc1F was read as CCHF vOTU inh-1 71.1*, PrP UTR inh -18.2, 3CLpro inhibitor 0.0, PrPC surface inh 1.5 and CCHF vOTU inh-2 -100.4.
For C=C1C(=O)O[C@@H]2C[C@@H](C)[C@@H]3C=CC(=O)[C@@]3(C)[C@@H](O)[C@H]12 the results were CCHF vOTU inh-1 -0.5, PrP UTR inh 56.3*, PrPC surface inh 95.1*, PrP UTR cherry 82.4*, PrPC TRFRET cf 99.7* and LD9 cytotox 58.1*.
For C[C@H]1CCC/C=C/[C@@H]2C[C@H](O)C[C@H]2[C@H](O)/C=C/C(=O)O1 the results were CCHF vOTU inh-1 4.8, PrP UTR inh 79.2*, PrPC surface inh 94.6*, PrP UTR cherry 87.1*, PrPC TRFRET cf 95.2* and LD9 cytotox 4.0.
Screening Cc1ccc(/C(N)=N/OC(=O)c2ccc(Cl)cc2Cl)cc1 returned CCHF vOTU inh-1 22.6, PrP UTR inh -28.7, 3CLpro inhibitor 8.3 and PrPC surface inh -0.2.
Screening Cc1cc(C(=O)OCn2nnc3ccccc3c2=O)c(C)o1 returned CCHF vOTU inh-1 -19.1, PrP UTR inh 5.9, 3CLpro inhibitor -1.4 and PrPC surface inh 5.5.
`CCSc1nc(-c2ccccc2)cc(=O)[nH]1` gave CCHF vOTU inh-1 30.8*, PrP UTR inh -17.1, PrPC surface inh -3.0 and CCHF vOTU inh-2 -11.8.
`O=C(NCc1cccs1)c1cc(-c2ccncc2)nc2ccc(Br)cc12` gave 3CLpro inhibitor -1.5.
Screening CCC(C)C1NC(=O)C(NC(=O)C(CC(C)C)N(C)C(=O)C2CCCN2C(=O)C(C)O)C(C)OC(=O)C(Cc2ccc(OC)cc2)N(C)C(=O)C2CCCN2C(=O)C(CC(C)C)NC(=O)[C@H](C)C(=O)[C@H](C(C)C)OC(=O)CC1O (stereo partly specified) returned CCHF vOTU inh-1 29.4, PrP UTR inh 93.7*, PrPC surface inh 96.6*, PrP UTR cherry 95.8*, PrPC TRFRET cf 97.8* and LD9 cytotox 63.8*.
For O=C(OCc1cc2ccccc2[nH]c1=O)c1ccc([N+](=O)[O-])cc1 the results were CCHF vOTU inh-1 9.8, PrP UTR inh -9.8, 3CLpro inhibitor 1.6 and PrPC surface inh 3.1.
CCn1c(=O)c2cc(C(=O)N(C)c3cc(C)ccc3OC)sc2c2ccccc21 was read as CCHF vOTU inh-1 8.0, 3CLpro inhibitor -1.7 and PrPC surface inh -0.9.
Screening CC(=O)OC1C(O)C(C)OC(OC2C(OC(=O)C3CCC4C(C3)OC3(CC(OC(=O)/C=C/c5ccccc5)C(C)CO3)C43CO3)OC(C)C(O)C2OC(C)=O)C1O (stereo unspecified) returned CCHF vOTU inh-1 -1.3, PrP UTR inh 83.7*, PrPC surface inh 86.3*, PrP UTR cherry 82.8*, PrPC TRFRET cf 98.0* and LD9 cytotox 66.7*.
O=C(COC(=O)c1ccc([N+](=O)[O-])s1)NNC(=O)c1ccccc1 was read as PrP UTR inh -18.8.
Clc1cccc(CNc2ccn3nc(-c4ccc(OCCN5CCOCC5)cc4)cc3n2)c1 was read as CCHF vOTU inh-1 -4.3 and PrPC surface inh 8.7.
`CCN(C[C@H]1N[C@@](Cc2ccccc2)(C(=O)OC)[C@H]2C(=O)N(Cc3ccccc3)C(=O)[C@@H]12)S(=O)(=O)c1ccc(C(C)(C)C)cc1` gave CCHF vOTU inh-1 -0.4, PrP UTR inh -10.4 and PrPC surface inh -1.2.
